Screening data as filed in PubChem.
EP2 antag: blocks the human prostaglandin E2 receptor EP2; C6 glioma cells expressing human EP2, cAMP TR-FRET; cells stimulated with saturating PGE2; inhibition, % at 25 µM; 0.52% of 260,000 active; AID 1422;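 active = percent inhibition above 40 after rounding to a whole number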;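 note: rat C6 glioma host cells with rolipram phosphodiesterase inhibitor present; the protocol text gives 20 µM as final concentration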
Target sequence (P43116 whole entry, looked up): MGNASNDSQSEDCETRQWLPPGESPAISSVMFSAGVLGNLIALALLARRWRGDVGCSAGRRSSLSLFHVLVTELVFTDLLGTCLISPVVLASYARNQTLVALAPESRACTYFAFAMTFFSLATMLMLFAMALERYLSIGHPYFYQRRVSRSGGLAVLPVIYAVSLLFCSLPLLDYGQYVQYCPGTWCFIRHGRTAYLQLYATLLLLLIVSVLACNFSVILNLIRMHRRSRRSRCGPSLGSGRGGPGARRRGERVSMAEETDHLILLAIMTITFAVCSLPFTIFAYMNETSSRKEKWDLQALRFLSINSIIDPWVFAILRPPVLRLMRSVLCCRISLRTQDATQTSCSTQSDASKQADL
CHT inh: inhibitors of human choline transporter CHT. Q9GZV3. CHT-expressing cells, membrane potential dye, choline response; stronger effect = lower value. B-score at 10 µM. 0.86% of 310,000 active. AID 488975;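 active = B-score over 3 SD under the library average, and starting fluorescence ratio not unusually high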;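 note: choline stimulus applied at its EC90 after an EC20 pre-addition; B-score computed on integrated fluorescence ratio after choline addition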
EP2 modulator: EP2 receptor (human) modulation; P43116; EP2-expressing cells, cAMP HTRF FRET, PGE2 co-stimulation; induction, % at 25 µM; 0.83% of 260,000 active; AID 940;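 active = compounds whose cAMP rise, as percent of the full-agonist control response, exceeds 60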;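 note: rat C6 glioma line stably carrying human EP2 under a CMV promoter; the protocol text gives 20 µM as final concentration; 100% = response of wells given 1 µM PGE2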
CHT allo act: allosterically activates the human high affinity choline transporter; Q9GZV3; AID 488977; CHT-expressing cells, membrane potential dye, choline EC20; stronger effect = higher value; LV-AA mutant CHT in HEK293 cells; 0.49% of 310,000 active; B-score at 10 µM;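 active = initial fluorescence not abnormally high and integrated response B-score, plate-corrected, over 3 SD above library mean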
* = called active by the depositor; i = inactive; / = not tested or not shown; ! = not active in a repeat. An excerpt weighted towards active compounds, which were near 2% of everything screened.

SMILES	EP2 antag	CHT inh	EP2 modulator	CHT allo act
CCc1cc2ccc(C)cc2nc1SCC(=O)Nc1c(C)cccc1C	23	/	24	/
c1ccc(CN2CCC3(CC2)SSC2(CCN(Cc4ccccc4)CC2)SS3)cc1	45*	/	28	/
COc1ccc(C(NC(=O)c2cc(C(C)C)nn2C)c2ccncc2)cc1 (stereo unspecified)	12	/	-30	/
CCOC(=O)c1c(NC(C)=O)sc2c1CC(C)CC2 (stereo unspecified)	8	/	80*	/
Cc1sc2ncnc(NCc3cccs3)c2c1C	8	i	15	i
CC(C)NCC(O)c1cc(O)cc(O)c1 (stereo unspecified)	21	i	81*!	i
CCc1cccc2[nH]c3cc([N+](=O)[O-])ccc3c12	7	i	65*	i
CC(C)(C)c1ccc(Cn2c(=N)n(CC(O)c3ccco3)c3ccccc32)cc1 (stereo unspecified)	5	-6.6*	-51	i
COc1ccc2[nH]c(=O)c(CN(Cc3nnnn3Cc3ccc(F)cc3)C3CCCC3)cc2c1	10	/	-19	/
Cc1ccc(-n2cccc2)cc1NC(=O)c1ncoc1-c1cccs1	10	/	29	/
O=C(CN1CCOCC1)Nc1ccccc1C(=O)O	126*!	i	-5	i
CC1CCCC(N2CCN(C(C)C)CC2)C1 (stereo unspecified)	18	/	-1	/
CC1(C)CC(N(Cc2ccncc2)Cc2coc3ccccc3c2=O)CC(C)(C)N1	7	/	-25	/
COc1ccc(C[C@@H]2C(=O)N[C@H](C)C(=O)N(C)[C@@H]3Cc4ccc(cc4)Oc4cc(ccc4O)C[C@@H](C(=O)N[C@@H](C)C(=O)N[C@H](C)C(=O)N2C)N(C)C3=O)cc1	41*	/	26	/
CCCn1c(=N)c(C(=O)NC2CCCC2)cc2c(=O)n3cccc(C)c3nc21	13	i	-17	i
CCOC(=O)c1c(NC(=O)CC2SC(N)=NC2=O)sc2c1CCC(C)C2 (stereo unspecified)	12	i	68*!	i
CN(C)S(=O)(=O)c1cc(NC(=O)CNCc2ccccc2)ccc1Cl	/	i	/	i
O=C(CN1CCCC1)Nc1ccccc1Sc1ccccc1	9	i	61*	i
COc1ccccc1CN(Cc1cc2cccc(C)c2[nH]c1=O)C(c1nnnn1C(C)(C)C)C(C)C (stereo unspecified)	12	/	88*	/
c1ccc(CSc2nnc(-c3ccccc3)c(-c3ccccc3)n2)cc1	1	i	/	i
COc1ccc(-c2cc(-c3cc(F)ccc3O)[nH]n2)cc1OC	66*	i	-65	i
Cc1ccc(C)c(CN2C(=O)CSc3ccc(C(=O)N4CCCC4)cc32)c1	/	i	/	i
CCCOc1cccc(NC(=O)c2c(-c3ccccc3)noc2C)c1	10	i	25	i
Cc1ccccc1OCC(O)Cn1c(NCc2ccccc2)nc2c1c(=O)[nH]c(=O)n2C (stereo unspecified)	7	i	47	i
CCCc1[nH]n(-c2ccc([N+](=O)[O-])cc2)c(=O)c1C=NCCN1CCNCC1	11	i	-70	6.8*
SMILES	EP2 antag	CHT inh	EP2 modulator	CHT allo act
O=C(c1ccccc1)C(O)(Cc1ccccc1)c1ccccc1 (stereo unspecified)	/	i	/	i
Cc1ccc2[nH]c3c(c2c1)CCC3=O	42*	i	-15	i
CN1/C(=C/C(=O)c2ccc(Cl)cc2)Sc2cc3c(cc21)OCO3	75*	i	-62	i
c1ccc(N(c2ccccc2)c2nc(-n3ccnc3)nc(-n3ccnc3)n2)cc1	67*	i	-46	i
CCCn1c(SCC(=O)Nc2ccc(C)cc2Br)nnc1-c1ccccn1	15	/	-10	/
O=C(c1ccco1)N1N=C(C2CCCCC2)CC1(O)C(F)(F)F (stereo unspecified)	3	i	40	i
CC(=O)CCc1oc2ccccc2c1-c1ccccc1	5	i	79*	i
CC(C)(C)c1ccc(O)c(CN(Cc2cc(C(C)(C)C)ccc2O)C2CCCCC2)c1	64*	/	-16	/
O=c1n(Cc2ccccc2)c2cc(Cl)cnc2n1Cc1ccccc1	19	i	62*	i
CCOC(=O)c1ccc(NC(=O)C2OCCc3ccccc32)cc1 (stereo unspecified)	5	/	-35	/
O=C(NC1CCCCCC1)C1c2ccccc2C(=O)N1Cc1cccs1 (stereo unspecified)	8	i	43	i
CCOc1ccc(C2C3=C(CCCC3=O)NC3=C2C(=O)CCC3)cc1C(=O)O	7	/	6	/
Cc1ccc(S(=O)(=O)NCCC(c2ccccc2)c2ccco2)cc1 (stereo unspecified)	4	i	64*	i
S=c1[nH]nc(-c2cccs2)n1/N=C/c1cn(-c2ccccc2)nc1-c1cccs1	7	i	86*	i
CSc1nc(C)cc(Nc2ccc(O)c(CN3CCCCC3)c2)n1	45*	/	-1	/
Cc1sc2nc(C3CCCCC3)nc(SCC(=O)N3CCOCC3)c2c1C	8	/	7	/
S=C(Nc1ccc(Cl)cc1)NC1CC2CCCC(C1)N2C1CC1 (stereo unspecified)	48*!	i	-96	i
COc1ccc(CC[N@+]2(C)COc3cc4oc(=O)cc(C)c4cc3C2)cc1OC	51*	/	16	/
C=C[C@@](C)(O)CCC1C(=C)C[C@H](OC(C)=O)C2C(C)(C)CCCC12C (stereo partly specified)	11	/	34	/
Cc1ccc(C)c2[nH]c(=O)c(C(c3nnnn3Cc3ccccc3)N3CCN(C)CC3)cc12 (stereo unspecified)	11	/	-44	/
O=C1C(Cl)=C(Nc2ccc(S(=O)(=O)Nc3ccccn3)cc2)C(=O)c2ccccc21	107*	/	-63	/
C=CCOc1nc(-c2ccccc2Cl)nc2ccccc12	6	i	63*	i
Nc1nc2nc(SCC(=O)Nc3ccc(Br)cc3)[nH]c2c(=O)[nH]1	9	/	-35	/
OC1(C(O)(c2ccc(-c3ccccc3)cc2)c2ccc(-c3ccccc3)cc2)CCCCC1	43*	/	25	/
Cc1ccc2nc(N3C(=O)C(O)=C(C(=O)c4ccc(C)o4)C3c3ccco3)sc2c1 (stereo unspecified)	49*	/	14	/
Cc1ccc(C)n1-c1ccccc1N1CCCCC1	5	i	63*	i
CC(=O)Nc1ccc(N2C(=O)c3cccc4c(N5CCNCC5)ccc(c34)C2=O)cc1	3	/	-14	/
CC1CCN(S(=O)(=O)c2ccc3c(ccn3CCC(=O)NC(C)C)c2)CC1	/	i	/	i
CCOC(=O)c1c(N)sc(=S)c2c1CCC2	61*	i	5	i
